These results are taken from PubChem BioAssay (EPA / NIEHS).

The structures appear in SMILES notation. Active and inactive are the calls of the source. How the source made its calls: active means hit-call score of the fitted dose curve at least 0.9, where 1 is the maximum; inactive means score below 0.9.

A short description of one assay: CEETOX_H295R_11DCORT: CeeTox H295R High-throughput Steroidogenesis Assay for 11-Deoxycortisol (11DCORT) (AID 2283432).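 On AC50: 11-deoxycortisol secreted into the medium measured by LC-MS/MS.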 The note with it: actives raise or lower the signal. An outline of the steps: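 Human adrenal H295R cells were prestimulated with 10 uM forskolin for 48 h, then exposed to test chemical (0.1% DMSO final) for 48 h. Medium 11-deoxycortisol was quantified by MTBE extraction and HPLC-MS/MS; bidirectional fitting relative to DMSO.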
As for `COc1ccc(N)cc1`, the outcome was inactive.
Same read-out and setting: the result for `CCC[CH2][Sn]([Cl])([Cl])[CH2]CCC` reads “inactive”; that for `CC(C)(COCC1CO1)COCC1CO1` (stereo unspecified), “inactive”; that for `Cc1ccccc1OP(=O)(Oc1ccccc1C)Oc1ccccc1C`, “inactive”.
The same measure, in the same setting: the result for `CC(C)(C)c1ccccc1O` reads “inactive”.
Take `CCOP(=O)(OCC)OC(=CCl)c1ccc(Cl)cc1Cl`: the AC50 was 5.43 µM (active).
In the case of `C[C@]12CC[C@@H](O)C[C@@H]1CC[C@@H]1[C@@H]2CC[C@]2(C)C(=O)CC[C@@H]12`, the outcome was inactive.
Take `OC(Cc1ccccc1Cl)(Cn1cncn1)C1(Cl)CC1` (stereo unspecified): the AC50 is 11.8 µM (active).
With `O=[N+]([O-])c1ccc(Nc2ccccc2)cc1`, the molecule was called inactive.
With `Cc1cc(C(C)(C)c2ccc(O)c(C)c2)ccc1O`, the AC50 is 5 µM (active).
Consider `OC(Cc1ccccc1Cl)(Cn1[nH]cnc1=S)C1(Cl)CC1` (stereo unspecified), for which the call was inactive.
On the same count and under the same terms, the result for `Oc1cccc(-c2ccccc2)c1` reads “inactive”.

Another assay is described as follows: CEETOX_H295R_OHPREG: CeeTox H295R High-throughput Steroidogenesis Assay for OH-Pregnenolone (OHPREG) (AID 2283434). The following applies: actives raise or lower the signal. Put shortly: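 Secreted 17alpha-hydroxypregnenolone measured by HPLC-MS/MS after liquid-liquid extraction. Human adrenal H295R cells received 48 h forskolin (10 uM) stimulation before 48 h chemical exposure at 0.1% final DMSO; MTT viability in same wells; bidirectional fit against DMSO.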
As to `CC(C)(C)c1cc([N+](=O)[O-])cc(C(C)(C)C)c1O`, the result was inactive.
For `COc1ccc(N)cc1`, the outcome was inactive.
Same read-out and setting: the result for `CCC[CH2][Sn]([Cl])([Cl])[CH2]CCC` reads “inactive”; that for `Cc1cc(C)cc(C)c1`, “inactive”; that for `Oc1c(Cl)cc(Cl)cc1Cl`, “inactive”.
For `CC(C)(COCC1CO1)COCC1CO1` (stereo unspecified), the molecule was classed as inactive.
Same read-out and setting: in the case of `Cc1ccccc1OP(=O)(Oc1ccccc1C)Oc1ccccc1C` it was “inactive”; in that of `CC(C)(C)c1ccccc1O`, “inactive”.
On the same count and under the same terms, the result for `CCOP(=O)(OCC)OC(=CCl)c1ccc(Cl)cc1Cl` reads “inactive”.
Regarding `C[C@]12CC[C@@H](O)C[C@@H]1CC[C@@H]1[C@@H]2CC[C@]2(C)C(=O)CC[C@@H]12`, the result was inactive.
For the molecule `OC(Cc1ccccc1Cl)(Cn1cncn1)C1(Cl)CC1` (stereo unspecified), the AC50 is 1.37 µM (active).
Take `O=[N+]([O-])c1ccc(Nc2ccccc2)cc1`: the result was inactive.
On to `Cc1cc(C(C)(C)c2ccc(O)c(C)c2)ccc1O`, for which the result was inactive.
For the molecule `OC(Cc1ccccc1Cl)(Cn1[nH]cnc1=S)C1(Cl)CC1` (stereo unspecified), the molecule was classed as inactive.
The same measure, in the same setting: in the case of `Oc1cccc(-c2ccccc2)c1` it was “inactive”.

The nature of another assay: CEETOX_H295R_OHPROG: CeeTox H295R High-throughput Steroidogenesis Assay for OH-Progesterone (OHPROG) (AID 2283435).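 On AC50: 17alpha-hydroxyprogesterone secreted into medium measured by HPLC-MS/MS.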 The note with it: actives raise or lower the signal. An outline of the steps: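 Human adrenocortical H295R cells, passage 10 or lower, were treated with chemical for 48 h after forskolin priming, and hormone output in the medium was quantified by LC-MS/MS.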
Take `CC(C)(C)c1cc([N+](=O)[O-])cc(C(C)(C)C)c1O`: the molecule was called inactive.
Regarding `COc1ccc(N)cc1`, the AC50 was 31.7 µM (active).
On to `CCC[CH2][Sn]([Cl])([Cl])[CH2]CCC`, for which the outcome was inactive.
Regarding `Cc1cc(C)cc(C)c1`, the result was inactive.
Consider `Oc1c(Cl)cc(Cl)cc1Cl`, for which the AC50 is 66.5 µM (active).
With `CC(C)(COCC1CO1)COCC1CO1` (stereo unspecified), the molecule was called inactive.
`Cc1ccccc1OP(=O)(Oc1ccccc1C)Oc1ccccc1C`: the molecule was classed as inactive.
On the same count and under the same terms, the result for `CC(C)(C)c1ccccc1O` reads “inactive”.
As to `CCOP(=O)(OCC)OC(=CCl)c1ccc(Cl)cc1Cl`, the AC50 is 5.16 µM (active).
As for `C[C@]12CC[C@@H](O)C[C@@H]1CC[C@@H]1[C@@H]2CC[C@]2(C)C(=O)CC[C@@H]12`, the AC50 was 1.87 µM (active).
Consider `OC(Cc1ccccc1Cl)(Cn1cncn1)C1(Cl)CC1` (stereo unspecified), for which the outcome was inactive.
Take `O=[N+]([O-])c1ccc(Nc2ccccc2)cc1`: the AC50 was 1.42 µM (active).
For `Cc1cc(C(C)(C)c2ccc(O)c(C)c2)ccc1O`, the outcome was inactive.
For the molecule `Oc1c(Br)cc(Br)cc1Br`, the AC50 was 36 µM (active).
Regarding `OC(Cc1ccccc1Cl)(Cn1[nH]cnc1=S)C1(Cl)CC1` (stereo unspecified), the call was inactive.
Regarding `Oc1cccc(-c2ccccc2)c1`, the AC50 was 9.06 µM (active).

The nature of the next assay: CEETOX_H295R_ANDR: CeeTox H295R High-throughput Steroidogenesis Assay for Androstenedione (ANDR) (AID 2283436). The note with it: actives raise or lower the signal. An outline of the steps:
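Medium from 48 h chemical-treated H295R adrenal cells was extracted with MTBE and androstenedione measured by LC-MS/MS. Activity was fit in both directions relative to DMSO. Cytotoxic concentrations were re-tested after dilution until MTT viability reached ≥70%.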
Take `Cc1ccccc1OP(=O)(Oc1ccccc1C)Oc1ccccc1C`: the call was inactive.
`Cc1cc(C(C)(C)c2ccc(O)c(C)c2)ccc1O`: the AC50 is 5 µM (active).
On to `OC(Cc1ccccc1Cl)(Cn1[nH]cnc1=S)C1(Cl)CC1` (stereo unspecified), for which the result was inactive.

By AC50 is commonly meant the midpoint of the concentration-response curve, whichever way the signal moves.
